# Compound activity (PubChem BioAssay)
# A3G deaminase: APOBEC3G DNA deaminase inhibitors, primary screen, biochemical, fluorescence, single-stranded DNA substrate, uHTS; DNA dC->dU-editing enzyme APOBEC-3G (Homo sapiens), Q9HC16; recombinant A3G, ssDNA deamination FAM/TAMRA fluorescence; inhibition, % at 20 µM; 330,000 tested, 0.28% active;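 active = inhibition of at least 40% at 20 µM, with no more than 30% in the related APOBEC3A deaminase screen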
# APOBEC3A inh: APOBEC3A ssDNA deaminase inhibitors, primary screen, selectivity assay for APOBEC3G inhibitor project, biochemical, FAM/TAMRA oligo cleavage fluorescence | 330,000 tested, 0.41% active | inhibition, % at 20 µM | recombinant A3A, FAM/TAMRA ssDNA deamination fluorescence;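 active = at least 40% inhibition at 20 µM here, with at most 30% in a related deaminase screen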
# Target sequence (P31941 whole entry, looked up): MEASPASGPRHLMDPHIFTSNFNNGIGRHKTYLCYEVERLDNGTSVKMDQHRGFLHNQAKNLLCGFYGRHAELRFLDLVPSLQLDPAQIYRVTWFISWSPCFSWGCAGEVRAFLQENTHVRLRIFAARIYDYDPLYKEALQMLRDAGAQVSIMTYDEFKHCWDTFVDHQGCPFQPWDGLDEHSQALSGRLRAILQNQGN
# PfM18AAP inh: PfM18AAP inhibitors, malaria aminopeptidase, primary screen, biochemical, QFRET, recombinant enzyme | 290,000 tested, 1.2% active | inhibition, % at 7.35 µM | H-Glu-NHMec fluorogenic cleavage | M18 aspartyl aminopeptidase (Plasmodium falciparum 3D7);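 active = inhibition above the campaign mean inhibition over all tested compounds plus 3 SD, cut at about 28% in these data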
# PfGluPho inh: PfG6PD enzyme inhibitors, primary screen, biochemical, fluorescence intensity, uHTS. PfGluPho enzyme, NADPH resazurin-diaphorase fluorescence. 350,000 tested, 0.78% active. inhibition, % at 20 µM. glucose-6-phosphate dehydrogenase-6-phosphogluconolactonase (Plasmodium falciparum 3D7);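 active = inhibition reaching at least a set limit at 20 µM in the primary screen, cut at about 59% in these data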
# CR mimetic SO: reduction of superoxide in aged yeast, primary screen, HTS | superoxide response (% of plate mean), % at 10 µM | S. cerevisiae aged cells, superoxide DHE fluorescence; hits give low values | 330,000 tested, 0.18% active;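 active = superoxide response under a set limit, about three screen SD below normal, cut at about 65% in these data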;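 also: yeast aged for seven days with compound at 30 °C before DHE staining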
# Hits are given with their value; i = inactive; nt = not tested or not shown. Only some compounds are listed: those with a hit (about 2.4% of all), similar ones and a draw of the others.
SMILES,A3G deaminase,APOBEC3A inh,PfM18AAP inh,PfGluPho inh,CR mimetic SO
O=C(O)CNC(=O)/C(=C\c1cccc([N+](=O)[O-])c1)NC(=O)c1ccco1,i,i,i,i,i
CCOc1ccc(NC(=S)NCCCN2CCN(c3ccc(OC)cc3)CC2)cc1,i,i,i,i,i
CCc1nnc(NC(=O)C2CC(=O)N(CCc3ccc(F)cc3)C2)s1 (stereo unspecified),i,i,i,i,i
Cc1ccc(-c2csc(=S)[nH]2)cc1,i,i,i,i,i
COc1ccc2[nH]c3c(c2c1)CCN1C(=O)C(CC(=O)NCCC2=CCCCC2)C[C@H](C(=O)N2CCCCC2)[C@@]31C (stereo partly specified),i,i,nt,i,i
COc1ccc(C)cc1NC(=O)CSc1nnc2ccc(-c3ccncc3)nn12,i,i,nt,i,i
Cc1coc2c1C(=O)C(=O)c1c-2ccc2c(C)cccc12,i,i,nt,64,i
CC(NC(=O)CNC(=O)c1ccccc1F)c1ccc(-n2ccnc2)cc1 (stereo unspecified),i,i,nt,i,i
Cc1ccc(S(=O)(=O)NNc2ccccc2)c(C)c1,nt,nt,i,83,i
CCN(CCCNC(=O)CCc1nc(-c2ccc(OC)cc2)no1)c1cccc(C)c1,i,i,32,i,i
Cc1c(Cl)cccc1-n1c(-c2cccnc2)n[nH]c1=S,i,i,31,i,i
CN1CCN(C(=S)NC(=O)c2ccc(Br)cc2)CC1,i,i,i,i,i
COc1ccc2cc(C(=O)NCc3ccccc3CN3CCCC3)ccc2c1,i,i,nt,i,i
COc1cccc(/C=N/n2c(COc3ccccc3)n[nH]c2=S)c1OC,i,i,32,i,i
CC[n+]1c(/C=C/Nc2ccccc2)sc2ccccc21,i,i,30,i,i
CCCCNC(=O)Oc1c(Br)cc2sc(=O)oc2c1Br,i,i,30,nt,i
Cc1cc(N2CCCC2)ccc1NC(=O)CN1C(=O)NC(C)(c2ccccc2)C1=O (stereo unspecified),i,i,29.9,i,i
CCN(CC)C(=O)C1=C(C)N(Cc2ccc(OC)cc2)C(=O)C(CC(=O)NC(c2ccccc2)c2ccccc2)C1 (stereo unspecified),nt,nt,nt,i,nt
Cn1c(=O)n(C)c2cc3[nH]cnc3cc21,i,i,i,i,i
O=C1CSC(=Nc2ccccc2)N1Cc1ccccc1,i,i,i,i,i
O=C(O)c1cc(-c2ccc3c(c2)OCO3)nc2ccc(Cl)cc12,i,i,i,i,i
Clc1ccc(CNc2ccc(CNc3ncn[nH]3)cc2)cc1,i,i,36.5,i,i
Cc1ccc(/C=C2\SC(=S)N(c3cccnc3)C2=O)o1,i,i,31,i,i
CCn1c2ccccc2c2nnc(NN)nc21,i,i,31,i,i
CCN1/C(=C/C=C/c2sc3ccccc3[n+]2CC)Sc2ccccc21,i,i,nt,i,i
SMILES,A3G deaminase,APOBEC3A inh,PfM18AAP inh,PfGluPho inh,CR mimetic SO
CNC(=S)NNc1nncc2ccccc12,i,i,30,i,i
CCNC(=S)NNC(=O)c1csc(C)c1,i,i,28,i,i
CC(C)(C)c1ccc(-c2nc3n(c(=O)c2C#N)CCS3)cc1,i,i,i,i,i
COC(=O)c1cccc(-n2sc3ccccc3c2=O)c1,77.6,i,nt,116.7,i
COc1ccc2cc(C3CC(c4ccco4)=NN3S(=O)(=O)c3ccccc3)c(Cl)nc2c1 (stereo unspecified),i,i,i,i,54.5
COc1ccc(Br)cc1C1Nc2cccc3cccc(c23)N1,i,i,33,i,i
Cc1sc(/N=C/c2ccccc2O)c(C#N)c1C,nt,nt,36,nt,i
CC1=NNC(=O)/C1=C\c1cn(-c2ccccc2)nc1-c1ccccc1,nt,nt,66,i,i
